# Measurements published in paper PMC7862700, “An all-to-all approach to the identification of sequence-specific readers for epigenetic DNA modifications on cytosine”.
# Key:
# Experiment in all cases: DAPPL (digital affinity profiling via proximity ligation, sequencing); 10 mM Tris-HCl pH 7.5, 50 mM NaCl, 1 mM DTT, 4% glycerol, room temperature, 30 min; GST-TFs on glutathione beads, 16-mer random dsDNA library, 0.1% formaldehyde crosslink after washing; high values mean tight binding
# FLI1 = biological target: T1, FLI1 (Homo sapiens, UniProt Q01543 1-452); settings: protein: recombinant; tags: N-terminal GST; dsDNA, one strand shown
# T1 sequence: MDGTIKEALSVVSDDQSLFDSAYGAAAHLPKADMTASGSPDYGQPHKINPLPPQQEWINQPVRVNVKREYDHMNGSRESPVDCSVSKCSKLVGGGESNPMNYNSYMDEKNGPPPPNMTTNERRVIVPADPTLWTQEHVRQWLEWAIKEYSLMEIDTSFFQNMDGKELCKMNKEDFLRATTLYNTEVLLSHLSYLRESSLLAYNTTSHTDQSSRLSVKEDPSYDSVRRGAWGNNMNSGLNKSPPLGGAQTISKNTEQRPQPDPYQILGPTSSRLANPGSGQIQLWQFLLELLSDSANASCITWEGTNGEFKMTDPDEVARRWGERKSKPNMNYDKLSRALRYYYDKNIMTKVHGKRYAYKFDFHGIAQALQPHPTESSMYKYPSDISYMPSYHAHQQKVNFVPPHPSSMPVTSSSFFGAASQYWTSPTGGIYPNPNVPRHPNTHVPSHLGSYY
# Procedure, shortened: (§1)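 Binding signal is each hexamer's read frequency for a factor divided by its frequency in the tag-only sample. The factors were GST-fused human transcription factors from yeast, captured on glutathione beads, DNA-barcoded and pooled with that sample. Pools were incubated with 200 nmole of a random double-stranded 16-mer DNA library in Tris/NaCl/DTT/glycerol buffer at room temperature for 30 min, then washed, crosslinked with 0.1% formaldehyde, proximity-ligated with BsaI/T4 ligase (1 h, 37 °C), PCR-amplified and sequenced on an Illumina NextSeq500.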
# ELK1 = biological target: T2, ELK1 (Homo sapiens, UniProt P19419 1-428); settings: protein: recombinant; tags: N-terminal GST; dsDNA, one strand shown
# T2 sequence: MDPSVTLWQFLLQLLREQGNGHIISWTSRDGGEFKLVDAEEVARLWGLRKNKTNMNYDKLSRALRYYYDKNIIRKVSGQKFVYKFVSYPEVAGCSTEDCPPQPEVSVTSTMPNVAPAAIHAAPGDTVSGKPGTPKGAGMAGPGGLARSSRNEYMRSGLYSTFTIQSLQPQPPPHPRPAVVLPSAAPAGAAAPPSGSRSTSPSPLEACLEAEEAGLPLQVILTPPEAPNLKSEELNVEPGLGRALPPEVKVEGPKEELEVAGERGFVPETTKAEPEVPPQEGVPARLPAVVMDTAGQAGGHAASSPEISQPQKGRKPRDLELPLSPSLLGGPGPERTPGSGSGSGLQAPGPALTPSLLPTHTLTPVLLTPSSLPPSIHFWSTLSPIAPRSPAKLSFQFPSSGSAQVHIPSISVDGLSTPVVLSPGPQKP
# Procedure, shortened: as §1
# GABPA = biological target: T3, GABPA (Homo sapiens, UniProt Q06546 1-454); settings: protein: recombinant; tags: N-terminal GST; dsDNA, one strand shown
# T3 sequence: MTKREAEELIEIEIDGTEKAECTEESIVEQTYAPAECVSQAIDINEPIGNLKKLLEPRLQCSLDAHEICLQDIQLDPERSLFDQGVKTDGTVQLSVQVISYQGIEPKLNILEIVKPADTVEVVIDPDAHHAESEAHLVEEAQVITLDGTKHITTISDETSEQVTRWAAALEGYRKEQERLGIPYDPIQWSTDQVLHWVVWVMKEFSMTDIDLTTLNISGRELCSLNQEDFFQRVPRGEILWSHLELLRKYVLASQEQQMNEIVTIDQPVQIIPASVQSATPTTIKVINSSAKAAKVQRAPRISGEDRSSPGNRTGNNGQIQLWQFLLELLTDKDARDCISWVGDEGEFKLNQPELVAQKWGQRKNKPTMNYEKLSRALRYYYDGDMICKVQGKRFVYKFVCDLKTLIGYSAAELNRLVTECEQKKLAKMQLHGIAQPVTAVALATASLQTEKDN
# Procedure, shortened: as §1
# ERG = biological target: T4, ERG (Homo sapiens, UniProt P11308 1-479); settings: protein: recombinant; tags: N-terminal GST; dsDNA, one strand shown
# T4 sequence: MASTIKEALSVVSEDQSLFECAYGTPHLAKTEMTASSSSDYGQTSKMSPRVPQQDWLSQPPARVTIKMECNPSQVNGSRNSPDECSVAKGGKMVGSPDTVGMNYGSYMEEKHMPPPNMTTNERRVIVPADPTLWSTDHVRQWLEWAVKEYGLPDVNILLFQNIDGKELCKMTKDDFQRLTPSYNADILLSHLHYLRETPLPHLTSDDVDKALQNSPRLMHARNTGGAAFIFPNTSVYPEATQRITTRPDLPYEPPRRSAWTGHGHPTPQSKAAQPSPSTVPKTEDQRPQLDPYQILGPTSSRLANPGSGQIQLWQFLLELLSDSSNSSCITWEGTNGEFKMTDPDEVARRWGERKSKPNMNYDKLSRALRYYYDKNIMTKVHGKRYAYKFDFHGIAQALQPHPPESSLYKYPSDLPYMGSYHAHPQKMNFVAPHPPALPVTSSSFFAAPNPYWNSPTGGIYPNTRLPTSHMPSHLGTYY
# Procedure, shortened: as §1
# ELF1 = ELF1 (Homo sapiens, UniProt P32519 1-619); settings: protein: recombinant; tags: N-terminal GST; dsDNA, one strand shown
# Procedure, shortened: as §1
# EHF = biological target: T5, EHF (Homo sapiens, UniProt Q9NZC4 1-300); settings: protein: recombinant; tags: N-terminal GST; dsDNA, one strand shown
# T5 sequence: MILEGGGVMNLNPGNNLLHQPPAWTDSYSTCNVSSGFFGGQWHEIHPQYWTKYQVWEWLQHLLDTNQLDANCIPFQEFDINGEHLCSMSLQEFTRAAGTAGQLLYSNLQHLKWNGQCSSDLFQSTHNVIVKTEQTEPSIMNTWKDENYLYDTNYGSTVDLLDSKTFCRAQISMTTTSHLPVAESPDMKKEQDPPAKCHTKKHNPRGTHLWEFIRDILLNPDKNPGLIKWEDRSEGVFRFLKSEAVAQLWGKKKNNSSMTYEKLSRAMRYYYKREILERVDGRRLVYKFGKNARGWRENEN
# Procedure, shortened: as §1
# SPI1 = SPI1 (Homo sapiens, UniProt P17947 1-270); settings: protein: recombinant; tags: N-terminal GST; dsDNA, one strand shown
# Procedure, shortened: as §1
# SPIB = SPIB (Homo sapiens, UniProt Q01892 1-262); settings: protein: recombinant; tags: N-terminal GST; dsDNA, one strand shown
# Procedure, shortened: as §1
# ELK3 = biological target: T6, ELK3 (Homo sapiens, UniProt P41970 1-407); settings: protein: recombinant; tags: N-terminal GST; dsDNA, one strand shown
# T6 sequence: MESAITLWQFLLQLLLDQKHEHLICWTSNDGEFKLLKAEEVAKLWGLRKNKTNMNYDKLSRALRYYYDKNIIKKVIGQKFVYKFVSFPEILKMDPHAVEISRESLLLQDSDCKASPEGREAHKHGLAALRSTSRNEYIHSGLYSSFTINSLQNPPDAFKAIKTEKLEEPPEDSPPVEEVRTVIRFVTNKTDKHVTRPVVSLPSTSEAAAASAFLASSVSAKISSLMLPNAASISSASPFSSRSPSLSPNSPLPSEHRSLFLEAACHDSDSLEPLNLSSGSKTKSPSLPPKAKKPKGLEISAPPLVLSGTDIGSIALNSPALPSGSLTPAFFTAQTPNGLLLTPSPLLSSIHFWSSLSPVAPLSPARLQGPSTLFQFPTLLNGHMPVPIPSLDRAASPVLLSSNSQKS
# Procedure, shortened: as §1
# FEV = biological target: T7, FEV (Homo sapiens, UniProt Q99581 1-238); settings: protein: recombinant; tags: N-terminal GST; dsDNA, one strand shown
# T7 sequence: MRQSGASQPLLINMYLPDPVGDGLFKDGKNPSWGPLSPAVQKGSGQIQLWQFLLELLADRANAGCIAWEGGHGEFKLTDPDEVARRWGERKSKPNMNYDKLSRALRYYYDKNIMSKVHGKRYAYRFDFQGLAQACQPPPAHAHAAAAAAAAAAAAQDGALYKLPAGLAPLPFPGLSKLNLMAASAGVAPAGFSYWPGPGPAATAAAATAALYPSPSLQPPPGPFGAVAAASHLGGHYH
# Procedure, shortened: as §1
# ETV5 = ETV5 (Homo sapiens, UniProt P41161 1-510); settings: protein: recombinant; tags: N-terminal GST; dsDNA, one strand shown
# Procedure, shortened: as §1
# HSF1 = HSF1 (Homo sapiens, UniProt Q00613 1-529); settings: protein: recombinant; tags: N-terminal GST; chain copies: 3; dsDNA, one strand shown
# Procedure, shortened: as §1
# SPIC = biological target: T8, SPIC (Homo sapiens, UniProt Q8N5J4 1-248); settings: protein: recombinant; tags: N-terminal GST; dsDNA, one strand shown
# T8 sequence: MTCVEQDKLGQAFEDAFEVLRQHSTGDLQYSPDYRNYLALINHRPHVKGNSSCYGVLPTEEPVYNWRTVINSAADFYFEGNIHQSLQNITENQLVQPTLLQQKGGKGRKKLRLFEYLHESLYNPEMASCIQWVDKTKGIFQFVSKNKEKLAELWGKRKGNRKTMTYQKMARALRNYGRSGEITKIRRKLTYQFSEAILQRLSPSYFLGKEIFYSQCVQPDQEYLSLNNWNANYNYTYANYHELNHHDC
# Procedure, shortened: as §1
# ELF4 = ELF4 (Homo sapiens, UniProt Q99607 1-663); settings: protein: recombinant; tags: N-terminal GST; dsDNA, one strand shown
# Procedure, shortened: as §1
# ELK4 = biological target: T9, ELK4 (Homo sapiens, UniProt P28324-2 1-405); settings: protein: recombinant; tags: N-terminal GST; dsDNA, one strand shown
# T9 sequence: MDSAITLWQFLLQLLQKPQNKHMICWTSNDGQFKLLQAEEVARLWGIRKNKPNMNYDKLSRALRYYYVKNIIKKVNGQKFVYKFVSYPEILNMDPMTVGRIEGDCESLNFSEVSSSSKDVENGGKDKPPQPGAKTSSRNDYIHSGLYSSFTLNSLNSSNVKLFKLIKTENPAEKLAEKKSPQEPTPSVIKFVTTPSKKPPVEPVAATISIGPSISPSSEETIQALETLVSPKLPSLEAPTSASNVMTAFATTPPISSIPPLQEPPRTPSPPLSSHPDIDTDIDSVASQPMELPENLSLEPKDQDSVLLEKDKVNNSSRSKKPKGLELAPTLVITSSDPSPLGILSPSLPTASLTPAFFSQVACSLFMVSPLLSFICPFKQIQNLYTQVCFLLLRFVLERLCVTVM
# Procedure, shortened: as §1
# ETV2 = biological target: T10, ETV2 (Homo sapiens, UniProt O00321 1-342); settings: protein: recombinant; tags: N-terminal GST; dsDNA, one strand shown
# T10 sequence: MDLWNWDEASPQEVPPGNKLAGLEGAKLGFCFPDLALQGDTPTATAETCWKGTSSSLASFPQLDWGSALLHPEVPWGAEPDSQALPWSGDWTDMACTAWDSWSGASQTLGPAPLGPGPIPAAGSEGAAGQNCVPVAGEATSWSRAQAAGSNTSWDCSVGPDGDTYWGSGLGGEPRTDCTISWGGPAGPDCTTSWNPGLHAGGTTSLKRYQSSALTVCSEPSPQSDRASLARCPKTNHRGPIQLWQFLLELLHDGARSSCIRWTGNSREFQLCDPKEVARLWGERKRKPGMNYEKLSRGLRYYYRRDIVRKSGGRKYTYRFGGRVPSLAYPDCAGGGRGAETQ
# Procedure, shortened: as §1
# ELF3 = biological target: T11, ELF3 (Homo sapiens, UniProt P78545 1-371); settings: protein: recombinant; tags: N-terminal GST; dsDNA, one strand shown
# T11 sequence: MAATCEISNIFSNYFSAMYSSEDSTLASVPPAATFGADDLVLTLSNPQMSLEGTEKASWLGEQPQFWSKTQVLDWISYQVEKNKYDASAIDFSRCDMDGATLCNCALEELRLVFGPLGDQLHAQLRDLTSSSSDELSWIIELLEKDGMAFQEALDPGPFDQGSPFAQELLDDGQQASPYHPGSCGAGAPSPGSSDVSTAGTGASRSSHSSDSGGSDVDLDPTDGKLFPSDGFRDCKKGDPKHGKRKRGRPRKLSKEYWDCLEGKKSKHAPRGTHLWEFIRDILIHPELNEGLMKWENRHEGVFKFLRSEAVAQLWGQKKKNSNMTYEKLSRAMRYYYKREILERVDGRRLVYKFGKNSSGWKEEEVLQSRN
# Procedure, shortened: as §1
# CRX = CRX (Homo sapiens, UniProt O43186 1-299); settings: protein: recombinant; tags: N-terminal GST; dsDNA, one strand shown
# Procedure, shortened: as §1
# ETV1 = ETV1 (Homo sapiens, UniProt P50549 1-477); settings: protein: recombinant; tags: N-terminal GST; dsDNA, one strand shown
# Procedure, shortened: as §1
# Chain of ELF4 (Q99607 whole entry): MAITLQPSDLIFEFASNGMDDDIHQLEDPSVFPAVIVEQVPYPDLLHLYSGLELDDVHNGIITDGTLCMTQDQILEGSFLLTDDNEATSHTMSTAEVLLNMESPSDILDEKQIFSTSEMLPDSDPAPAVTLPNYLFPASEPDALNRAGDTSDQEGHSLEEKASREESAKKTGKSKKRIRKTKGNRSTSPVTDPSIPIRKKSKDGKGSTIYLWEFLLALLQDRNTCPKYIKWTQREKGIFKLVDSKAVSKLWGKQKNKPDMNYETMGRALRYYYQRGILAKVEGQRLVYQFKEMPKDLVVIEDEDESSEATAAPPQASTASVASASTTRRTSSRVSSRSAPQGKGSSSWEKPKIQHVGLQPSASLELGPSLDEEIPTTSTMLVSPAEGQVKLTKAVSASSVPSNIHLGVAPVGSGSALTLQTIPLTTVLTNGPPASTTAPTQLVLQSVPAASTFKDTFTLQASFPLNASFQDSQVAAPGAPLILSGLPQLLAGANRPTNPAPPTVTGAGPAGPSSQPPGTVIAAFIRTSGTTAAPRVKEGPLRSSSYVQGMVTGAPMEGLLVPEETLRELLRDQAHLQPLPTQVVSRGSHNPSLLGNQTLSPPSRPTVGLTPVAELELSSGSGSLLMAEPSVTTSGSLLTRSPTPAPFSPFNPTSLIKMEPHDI
# Chain of SPIB (Q01892 whole entry): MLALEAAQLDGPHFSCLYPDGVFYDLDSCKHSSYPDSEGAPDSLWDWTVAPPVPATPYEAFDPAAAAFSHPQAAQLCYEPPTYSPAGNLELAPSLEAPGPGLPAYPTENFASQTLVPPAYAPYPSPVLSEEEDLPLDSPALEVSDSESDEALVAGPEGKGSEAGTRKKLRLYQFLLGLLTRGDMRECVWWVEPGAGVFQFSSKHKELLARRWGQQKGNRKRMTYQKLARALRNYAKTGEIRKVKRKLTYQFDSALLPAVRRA
# Chain of CRX (O43186 whole entry): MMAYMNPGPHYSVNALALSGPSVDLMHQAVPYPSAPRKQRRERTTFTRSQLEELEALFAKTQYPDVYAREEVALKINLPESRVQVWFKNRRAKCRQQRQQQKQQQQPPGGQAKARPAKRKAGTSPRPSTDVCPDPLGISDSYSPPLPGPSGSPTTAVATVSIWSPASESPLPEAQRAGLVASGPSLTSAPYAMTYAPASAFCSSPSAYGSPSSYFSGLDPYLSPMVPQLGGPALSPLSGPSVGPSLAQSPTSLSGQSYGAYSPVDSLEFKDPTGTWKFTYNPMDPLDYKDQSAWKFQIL
# Chain of HSF1 (Q00613 whole entry): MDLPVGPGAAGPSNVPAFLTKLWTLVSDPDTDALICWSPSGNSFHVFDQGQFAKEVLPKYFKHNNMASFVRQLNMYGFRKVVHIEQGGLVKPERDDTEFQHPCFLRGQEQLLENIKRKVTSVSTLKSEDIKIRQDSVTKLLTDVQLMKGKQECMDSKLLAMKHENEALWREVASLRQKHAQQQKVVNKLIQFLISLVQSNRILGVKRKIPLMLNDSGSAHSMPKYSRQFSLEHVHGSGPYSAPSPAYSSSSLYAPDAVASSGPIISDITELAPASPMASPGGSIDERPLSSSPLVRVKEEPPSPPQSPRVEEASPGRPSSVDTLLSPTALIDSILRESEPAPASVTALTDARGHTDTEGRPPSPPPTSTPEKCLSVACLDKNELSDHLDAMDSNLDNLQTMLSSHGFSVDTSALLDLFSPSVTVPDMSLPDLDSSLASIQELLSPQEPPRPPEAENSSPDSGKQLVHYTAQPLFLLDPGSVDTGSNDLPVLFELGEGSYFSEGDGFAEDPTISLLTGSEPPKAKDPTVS
# Chain of ELF1 (P32519 whole entry): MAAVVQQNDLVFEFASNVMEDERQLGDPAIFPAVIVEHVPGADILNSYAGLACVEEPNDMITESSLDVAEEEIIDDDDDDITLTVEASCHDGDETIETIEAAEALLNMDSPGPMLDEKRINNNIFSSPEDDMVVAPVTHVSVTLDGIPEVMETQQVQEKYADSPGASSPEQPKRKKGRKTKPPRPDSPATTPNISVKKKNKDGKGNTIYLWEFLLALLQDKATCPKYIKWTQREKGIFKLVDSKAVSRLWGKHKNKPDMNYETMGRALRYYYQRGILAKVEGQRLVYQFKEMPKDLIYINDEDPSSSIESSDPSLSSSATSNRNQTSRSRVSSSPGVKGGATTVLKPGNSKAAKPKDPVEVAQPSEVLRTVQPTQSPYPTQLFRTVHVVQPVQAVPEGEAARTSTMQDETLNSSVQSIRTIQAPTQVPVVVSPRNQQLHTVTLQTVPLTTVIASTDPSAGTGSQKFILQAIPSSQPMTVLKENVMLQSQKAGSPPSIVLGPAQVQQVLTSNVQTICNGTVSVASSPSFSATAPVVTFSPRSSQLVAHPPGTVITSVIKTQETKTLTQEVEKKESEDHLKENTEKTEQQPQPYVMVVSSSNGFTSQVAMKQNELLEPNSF
# Chain of ETV5 (P41161 whole entry): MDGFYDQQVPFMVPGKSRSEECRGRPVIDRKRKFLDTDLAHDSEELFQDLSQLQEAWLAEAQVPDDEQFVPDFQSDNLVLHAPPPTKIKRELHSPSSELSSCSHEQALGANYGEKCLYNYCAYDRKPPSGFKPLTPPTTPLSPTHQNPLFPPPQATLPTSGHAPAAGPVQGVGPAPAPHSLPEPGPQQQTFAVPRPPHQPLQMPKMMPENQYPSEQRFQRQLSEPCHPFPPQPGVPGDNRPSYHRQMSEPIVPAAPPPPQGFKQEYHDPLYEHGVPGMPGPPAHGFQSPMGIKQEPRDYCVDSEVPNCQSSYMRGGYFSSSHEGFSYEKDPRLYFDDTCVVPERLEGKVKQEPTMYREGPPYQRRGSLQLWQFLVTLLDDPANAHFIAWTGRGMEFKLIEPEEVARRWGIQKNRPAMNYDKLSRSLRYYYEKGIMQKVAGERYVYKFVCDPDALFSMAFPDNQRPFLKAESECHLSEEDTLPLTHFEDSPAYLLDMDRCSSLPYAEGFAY
# Chain of ETV1 (P50549 whole entry): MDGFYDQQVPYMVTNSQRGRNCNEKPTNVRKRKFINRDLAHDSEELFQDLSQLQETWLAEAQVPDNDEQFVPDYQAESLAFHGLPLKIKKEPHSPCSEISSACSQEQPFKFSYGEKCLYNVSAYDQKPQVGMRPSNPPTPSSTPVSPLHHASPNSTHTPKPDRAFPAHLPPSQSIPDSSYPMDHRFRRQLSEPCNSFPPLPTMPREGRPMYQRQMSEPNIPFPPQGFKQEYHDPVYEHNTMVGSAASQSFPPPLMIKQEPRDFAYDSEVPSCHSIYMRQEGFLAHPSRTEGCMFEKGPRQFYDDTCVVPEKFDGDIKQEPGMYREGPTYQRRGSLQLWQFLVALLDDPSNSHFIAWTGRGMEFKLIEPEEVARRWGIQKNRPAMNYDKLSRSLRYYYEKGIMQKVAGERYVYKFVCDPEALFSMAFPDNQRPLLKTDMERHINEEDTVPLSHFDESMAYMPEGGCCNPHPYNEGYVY
sequence,measurement,setting,value
CTCGTA,binding signal,FLI1,"1.31 fold enrichment (6-mer frequency, TF over GST control)"
same,binding signal,ELK1,"1.37 fold enrichment (6-mer frequency, TF over GST control)"
same,binding signal,GABPA,"1.3 fold enrichment (6-mer frequency, TF over GST control)"
same,binding signal,ERG,"1.22 fold enrichment (6-mer frequency, TF over GST control)"
same,binding signal,ELF1,"1.32 fold enrichment (6-mer frequency, TF over GST control)"
same,binding signal,EHF,"1.31 fold enrichment (6-mer frequency, TF over GST control)"
same,binding signal,SPI1,"1.39 fold enrichment (6-mer frequency, TF over GST control)"
same,binding signal,SPIB,"1.38 fold enrichment (6-mer frequency, TF over GST control)"
same,binding signal,ELK3,"1.36 fold enrichment (6-mer frequency, TF over GST control)"
same,binding signal,FEV,"1.33 fold enrichment (6-mer frequency, TF over GST control)"
same,binding signal,ETV5,"1.29 fold enrichment (6-mer frequency, TF over GST control)"
same,binding signal,HSF1,"1.77 fold enrichment (6-mer frequency, TF over GST control)"
same,binding signal,SPIC,"1.25 fold enrichment (6-mer frequency, TF over GST control)"
same,binding signal,ELF4,"1.35 fold enrichment (6-mer frequency, TF over GST control)"
same,binding signal,ELK4,"1.16 fold enrichment (6-mer frequency, TF over GST control)"
same,binding signal,ETV2,"1.44 fold enrichment (6-mer frequency, TF over GST control)"
same,binding signal,ELF3,"1.39 fold enrichment (6-mer frequency, TF over GST control)"
same,binding signal,CRX,"1.38 fold enrichment (6-mer frequency, TF over GST control)"
same,binding signal,ETV1,"1.35 fold enrichment (6-mer frequency, TF over GST control)"
